# Results: PubChem BioAssay (EPA / NIEHS)
# Inconclusive results are not listed. The source holds several records for some structures; these can differ, active in one and inactive in another. Active and inactive are the calls of the source. How the source made its calls: active means hit-call score of the fitted dose curve at least 0.9, where 1 is the maximum; inconclusive means response in the unintended direction; inactive means score below 0.9.
# Test: ATG_M_06_TRANS: Attagene TRANS-FACTORIAL HepG2 Assay for M06 Transcription Factor (Internal Marker) (AID 2282983);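 on AC50: potency for rise in reporter mRNA above DMSO baseline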
# Details: HepG2 Attagene TRANS M06 internal marker reporter
# Protocol: ATG_TRANS is a cell-based, multiplexed-readout assay that uses HepG2, a human liver cell line, with measurements taken at 24 hours after chemical dosing in a 24-well plate.ATG_M_06_TRANS is one of 30 assay component(s) measured or calculated from the ATG_TRANS assay. It is designed to make measurements of mRNA induction, a form of inducible reporter, as detected with fluorescence intensity signals by Reverse transcription polymerase chain reaction (RT-PCR) and Capillary electrophoresis technology.Data from the assay component ATG_M_06_TRANS was analyzed into 1 assay endpoint. This assay endpoint, ATG_M_06_TRANS, was analyzed in the positive analysis fitting direction relative to DMSO as the negative control and baseline of activity. Using a type of inducible reporter, measures of mRNA for gain-of-signal activity can be used to understand the background control at the transcription factor-level as they relate to the gene . Furthermore, this assay endpoint can be referred to as a secondary readout, because this assay has produced multiple assay endpoints where this one serves a background control function. To generalize the intended target to other relatable targets, this assay endpoint is annotated to the background measurement intended target family, where the subfamily is internal marker.
# Human liver HepG2 cells are transiently transfected with multiple reporter transcription units (MRTUs) in 6-well plates using FuGene 6 reagent (Roche; 3 ml FuGene/1 mg DNA). The MRTU constructs are regulated by a cis-regulating element (promoter). […] A major difference between the CIS and TRANS system is that in CIS activities of endogenous TFs are measured, whereas the TRANS assay evaluates changes in activities of exogenous, chimeric NR-Gal4 proteins. […] At the end of 24 hour incubation, total RNA was isolated using TriZol reagent (Invitrogen). The isolated RNA is then reverse-transcribed using oligo(dT) primer and Mo-MLV reverse transcriptase (Invitrogen) with DNAse I (Ambion) treatment for 30 min. The one-tenth of the produced cDNA was amplified by PCR using Taq DNA polymerase (Invitrogen) and two reporter sequence-specific primers. The PCR products were fluorescently labeled by primer extension with 6-arboxyfluorescein (6-FAM) 5'-labeled reporter sequence-specific primer (2 min at 95 C, 20 s at 68 C and 10 min at 72 C) and these products were digested with 5U of HpaI (New England Biolabs) for 2h at 37 C. The fragments were purified using Qiaquick PCR columns (Qiagen), analyzed on an ABI 3130xL genetic analyzer (Applied Biosystems) with peak positions identified by using a set of X-rhodamine (ROX)-labeled MapMarker1000 molecular weight standards (BioVentures). The raw capillary electrophoresis data was processed using Attagraph software (Attagene).
Compound,outcome,AC50
NCC(F)(F)C(F)(F)C(F)(F)C(F)(F)C(F)(F)C(F)(F)C(F)(F)F,inactive,–
CC(=O)CC(C)(C)O,inactive,–
CN(C)C=O,inactive,–
O=C(OCCOCCOC(=O)c1ccccc1)c1ccccc1,inactive,–
Oc1cccc(O)c1,inactive,–
O=C(O)Cc1cc(I)c(Oc2cc(I)c(O)c(I)c2)c(I)c1,inactive,–
CCCCCCCCCCCCCCCS(=O)(=O)Oc1ccccc1,inactive,–
CCCCCCC(=O)O,inactive,–
CC(O)CO (stereo not given),inactive,–
c1ccc2c(c1)ccc1ccccc12,inactive,–
CCCCC[C@H](O)CC(=O)CCc1ccc(O)c(OC)c1,inactive,–
C[C@@H]1C[C@H]2[C@@H]3CCC4=CC(=O)C=C[C@]4(C)[C@@]3(F)[C@@H](O)C[C@]2(C)[C@@]1(O)C(=O)COP(=O)(O)O,inactive,–
CC[C@H](c1ccc(O)cc1)[C@@H](CC)c1ccc(O)cc1,inactive,–
CCCCC(CC)COC(=O)CCCCC(=O)OCc1ccccc1 (stereo not given),inactive,–
CCCCCCCCC(=O)O,inactive,–
CC#C[C@]1(O)CC[C@H]2[C@@H]3CCC4=CC(=O)CCC4=C3[C@@H](c3ccc(N(C)C)cc3)C[C@@]21C,inactive,–
O=c1c(-c2ccc(O)cc2)coc2cc(O)ccc12,inactive,–
CN1CCC[C@H]1c1cccnc1,inactive,–
C#C[C@]1(O)CC[C@H]2[C@@H]3CCC4=CC(=O)CC[C@@H]4[C@H]3CC[C@@]21C,inactive,–
Oc1cc2ccccc2c2ccccc12,inactive,50.8 µM (active)

Compound,outcome,AC50
CCCCOCCO,inactive,–
ClC1=C(Cl)C(Cl)(Cl)C(Cl)=C1Cl,inactive,–
NC(=O)N1C(=O)C(C(=O)c2cc(Cl)cs2)c2cc(F)c(Cl)cc21 (stereo not given),inactive,–
OCCC(F)(F)C(F)(F)C(F)(F)C(F)(F)C(F)(F)C(F)(F)F,inactive,–
CC(C)(C)c1cc(C(C)(C)C)c(O)c(C(C)(C)C)c1,inactive,–
CCc1nn(C2CCCCC2)c2cc(C3(C#N)CCC(C(=O)O)CC3)ccc12 (stereo not given),inactive,–
CC(=O)NC1(c2cccc(F)c2)CCN(CC[C@@]2(c3ccc(Cl)c(Cl)c3)CN(c3ccccc3)C(=O)CO2)CC1,–,52 µM (active)
COCC(C)OCC(C)O (stereo not given),inactive,–
O=C1OC2(c3ccccc31)c1cc(Br)c(O)c(Br)c1Oc1c2cc(Br)c(O)c1Br,inactive,–
CC(C)CCCCCCOC(=O)CCCCC(=O)OCCCCCCC(C)C,inactive,–
CC(C)(C)c1ccc(O)c(C(C)(C)C)c1,inactive,–
c1ccc2c(c1)Cc1ccccc1-2,inactive,–
CCCOC(=O)c1ccc(O)cc1,inactive,–
Cc1cc(C)c(O)c(C)c1,inactive,–
OC1CCC(C2CCCCC2)CC1 (stereo not given),inactive,–
OCCC(F)(F)C(F)(F)C(F)(F)C(F)(F)C(F)(F)C(F)(F)C(F)(F)C(F)(F)F,inactive,–
COC(=O)CCCCC(=O)OC,inactive,–
O=C(O)c1ccccc1C(c1ccc(O)cc1)c1ccc(O)cc1,inactive,–
O=[N+]([O-])c1ccc(O)cc1,inactive,–
